C1s block: human complement C1s inhibition | mean inhibition % of two 10-compound mixtures (hits give high values), % at 5 µM (by protocol) | AID 538 | purified C1s, fluorogenic AMC substrate, pooled mixtures | actives 0.16% (n = 62,000) | P09871;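 active = inhibition above 20% in each of the two 10-compound mixture wells holding the compound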
ROCK2 inh: inhibitors of human Rho kinase 2; purified ROCK2, Kinase-Glo ATP depletion luminescence; inhibition, % at 6 µM; actives 0.35% (n = 60,000);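 active = inhibition above the screen-wide mean inhibition plus 3 SD, cut at about 18% in these data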
PKA inh: blocks human protein kinase A activity | P17612 | PKA Kemptide phosphorylation, Kinase-Glo ATP luminescence | inhibition, % at 6 µM | actives 0.1% (n = 65,000) | AID 524;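 active = inhibition above the screen-wide mean inhibition plus 3 SD, cut at about 21% in these data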
FXIIa mix inh: blocks human factor XIIa in pooled compound mixtures; P00748; purified FXIIa, fluorogenic substrate; inhibition, % at 5 µM; actives 0.2% (n = 62,000)
Target sequence (P00748 20-372 limits assumed): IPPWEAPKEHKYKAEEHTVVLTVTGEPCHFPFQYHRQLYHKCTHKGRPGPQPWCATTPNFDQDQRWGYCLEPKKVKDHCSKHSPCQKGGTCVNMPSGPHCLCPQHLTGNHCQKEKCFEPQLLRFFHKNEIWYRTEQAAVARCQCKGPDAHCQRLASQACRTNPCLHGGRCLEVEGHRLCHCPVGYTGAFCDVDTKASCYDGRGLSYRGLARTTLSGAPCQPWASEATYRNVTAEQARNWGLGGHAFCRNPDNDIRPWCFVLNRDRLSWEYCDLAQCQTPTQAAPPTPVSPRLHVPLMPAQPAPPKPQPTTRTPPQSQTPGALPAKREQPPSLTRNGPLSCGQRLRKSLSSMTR
Target sequence (P00748 373-615 limits assumed): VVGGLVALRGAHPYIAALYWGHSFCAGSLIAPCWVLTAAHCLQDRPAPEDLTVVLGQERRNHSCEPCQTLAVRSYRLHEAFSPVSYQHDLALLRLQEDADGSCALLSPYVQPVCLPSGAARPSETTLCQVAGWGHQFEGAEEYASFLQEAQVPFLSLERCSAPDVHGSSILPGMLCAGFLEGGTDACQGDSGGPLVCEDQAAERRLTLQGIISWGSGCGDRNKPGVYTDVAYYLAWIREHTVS
CatG inh: blocks human cathepsin G enzyme activity. P08311. purified enzyme, AMC-tetrapeptide fluorescence, pooled mixtures. inhibition, % at 5 µM (by protocol). actives 0.2% (n = 62,000). AID 581;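 active = inhibition above 20% in each of the two mixture wells holding the compound; inactive = inhibition of 20% or less in either well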
FXIa mix inh: inhibitors of human coagulation factor XIa, pooled mixtures. actives 0.19% (n = 62,000). purified FXIa, fluorogenic substrate. inhibition, % at 5 µM. AID 680. P03951;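 also: each value is inhibition by a whole ten-compound pool holding the compound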
Of the large screens only hits and unclear results are named; the others gave an inactive call. Only some compounds are listed: those with a hit (about 0.78% of all), similar ones and a draw of the others. Rule as the data show it, unless noted: active = inhibition above about 20% (passing the limit was not always enough); inactive = the rest.

C=CCn1c(SC(C)C(=O)NC2(C#N)CCCCC2)nnc1-c1ccc(OC)cc1 (stereo unspecified)	FXIa mix inh 22 (no result: ROCK2 inh)
Cc1cc(NC(=O)c2cc(C(C)C)on2)no1	none
O=C(Nc1nncs1)Oc1ccccc1	none
O=C(c1ccco1)N1CCN=C1SCc1ccccc1Cl	none
CCOC(=O)c1c(NC(N)=O)sc(C)c1C	FXIa mix inh 29
CC(C)[C@H](NC(=O)OC(C)(C)C)c1nnc(S(=O)(=O)Cc2c(F)cccc2Cl)o1	CatG inh 38
c1coc(CNc2ncnc3nc[nH]c23)c1	ROCK2 inh 25
Cc1[nH]c(=O)[nH]c(=O)c1CSc1nnc([C@@H](NC(=O)OC(C)(C)C)C(C)C)o1	none
CCOC(=O)c1ccccc1NC(=O)Cn1cnc2c(oc3ccccc32)c1=O	none (no result: ROCK2 inh)
CCN(CCCNC(=O)CN1C(=O)COc2ccccc21)c1cccc(C)c1	none (no result: ROCK2 inh)
CCCCn1c(=O)[nH]c(=O)c2c1nc(COC(=O)c1c(C)noc1C)n2CCC	none
COc1cc(NC(=O)c2cccs2)c(OC)cc1NC(=O)CCn1nnc2ccccc21	C1s block 21
CC(C)C[C@H](N)c1nnc(S(=O)(=O)Cc2cccc(F)c2)o1	none
CC(=O)Nc1ccc(N/C=C/C(=O)C(C)(C)C)cc1	FXIa mix inh 21
O=C(C1CCCCN1S(=O)(=O)c1ccc(F)cc1)N1CCN(c2ccccc2F)CC1 (stereo unspecified)	none
Cc1ccc(C(=O)c2cc(C)sc2NC(=O)CN2CCN(C(=O)c3ccco3)CC2)cc1	FXIIa mix inh 21
CCS(=O)(=O)c1ccc2oc(Nc3ccccc3C)nc2c1	none
O=C(Nc1ccc2oc(=O)ccc2c1)c1cccnc1	C1s block 23
Cc1ccc(CS(=O)(=O)CCC(=O)NCCCN2CCCC2=O)cc1	FXIIa mix inh 22
CC(C)=CCSc1nnc([C@@H](NC(=O)OC(C)(C)C)C(C)C)o1	none
CCCSc1nc(N)cc(=O)[nH]1	none
O=C(COC(=O)c1ccccc1)NCc1ccco1	FXIIa mix inh 35
CSc1nnc(Cc2cc(=O)[nH]c(=O)[nH]2)n1-c1cccc(C)c1	none
N=c1oc2ccccc2cc1-c1nc2ccccc2c(=O)[nH]1	FXIIa mix inh 35
COc1cccc(NC(=O)CCP(C)(=O)O)c1	C1s block 63
CCCCn1c(=O)n(C)c(=O)c2c(C(F)(F)F)cc(-c3ccncc3)nc21	FXIIa mix inh 44
CC(C)c1nnc(SCC(=O)NCc2ccco2)n1C	none
Cc1cc(N2CCN(C)CC2)nc2ccc(NC(=O)CCC(=O)NCc3ccco3)cc12	none
O=C(c1ccco1)N1CCN=C1SCc1c(F)cccc1Cl	FXIa mix inh 29
COc1cccc(-n2c(SCC(=O)N3CCOCC3)nnc2-c2c[nH]c3ccccc23)c1	FXIa mix inh 24
CC1(C)NC(=O)N(CC(O)COC2CCCCC2)C1=O (stereo unspecified)	FXIIa mix inh 20
CC(C)n1nnnc1SCC(=O)NCc1ccco1	FXIa mix inh 22
CC(C)NC(=O)Cn1nnc(-c2ccc(Cl)cc2)n1	none
CCn1cc(C2=NOC(C(=O)Nc3c(C)nn(Cc4ccc(F)cc4)c3C)C2)c(C)n1 (stereo unspecified)	FXIa mix inh 22
Fc1ccc(-c2cc(C(F)(F)F)nc(N3CCCCC3)n2)cc1	FXIIa mix inh 21 (no result: ROCK2 inh)
COc1ccc(OC)c(Nc2nc(-c3cccs3)cs2)c1	none
COc1cccc(C2c3c(oc4cc(C)c(C)cc4c3=O)C(=O)N2CCCN(C)C)c1 (stereo unspecified)	none
O=C(Oc1ccc(OC(=O)N2CCOCC2)cc1)c1ccccc1	none
Cc1cccc(-n2c(Cc3cc(=O)[nH]c(=O)[nH]3)nnc2SCC(=O)N2CCCCC2)c1	FXIa mix inh 21
COc1ccc(-c2cc3nc(C)c(CCC(=O)N4CCCCC4)c(C)n3n2)c(OC)c1	none
CC(C)(C)c1cc(C(=O)NCc2ccccc2)ccn1	C1s block 22
c1ccc(OCCCc2nc(-c3ccccn3)no2)cc1	none
Cc1cc(C)n2nc(SCC(=O)N(C)c3ccccc3)nc2n1	none
CCC(OC(=O)C(NC(=O)c1ccccc1)c1ccccc1)C(=O)Nc1cc(C)on1 (stereo unspecified)	none
COCCCn1c(=S)[nH]c2ncccc2c1=O	none
CCOC(=O)c1c(NC(=O)CNCCO)sc(C)c1C	none
N#Cc1cc2c(nc1SCc1ccncc1)CCC2	ROCK2 inh 58
CC(C)Sc1nc(-c2cccs2)nc2c1c(=O)n(C)c(=O)n2C	none
COc1ccc(CCC(=O)Nc2nc3c(s2)CN(C)CC3)cc1OC	ROCK2 inh 109
COc1ccc(NC(=O)C(c2ccc(OC)cc2)N(C)C(=O)c2cnccn2)cc1 (stereo unspecified)	none (no result: ROCK2 inh)
CCOC(=O)Cc1nnc(NC(=O)C(CC)Sc2nnc3c4ccccc4n(C)c3n2)s1 (stereo unspecified)	C1s block 22
CC[C@@H](C)[C@H](NC(=O)OC(C)(C)C)c1nnc(S(=O)(=O)Cc2cc(C)ccc2C)o1	CatG inh 27
CC(=O)c1cccc(NC(=O)C=C(C)C)c1	none
O=c1[nH]c(-c2ccncc2)nc2ccccc12	none
COc1ccccc1Nc1nc(-c2cccs2)cs1	C1s block 58
CS(=O)(=O)c1cccc(C(=O)NCc2ccccc2)c1	none
CCN1CCc2nc(NC(=O)Cc3ccc4c(c3)OCCO4)sc2C1	none (no result: ROCK2 inh)
O=C1CCC(=O)c2oc3ccccc3c2N1	FXIIa mix inh 21
COc1ccc(N2CCN(Cc3nc4c(c(=O)n(C)c(=O)n4C)n3Cc3ccccc3C)CC2)cc1	none
Cc1noc(NS(=O)(=O)c2ccc(NC(=O)CSc3nc4ccccc4s3)cc2)c1C	FXIa mix inh 52
COc1cc(C)nc(NS(=O)(=O)c2ccccc2)n1	C1s block 22
CC(C)C(CC(=O)N1CCCCC1)C1CCOC(C)(C)C1 (stereo unspecified)	CatG inh 28 (no result: ROCK2 inh)
CCC(=O)Oc1ccc(C(CC)C(CC)c2ccc(OC(=O)CC)cc2)cc1 (stereo unspecified)	C1s block 22
CN1C(=O)CSc2ccc(NC(=O)NCc3cccnc3)cc21	ROCK2 inh 58
COc1ccc(Cl)cc1S(=O)(=O)N1CCN(C(=O)COc2ccccc2)CC1	none
Nc1nonc1-c1nc2ccccc2[nH]1	ROCK2 inh 61
Nc1ccc2cn[nH]c2c1	ROCK2 inh 23
Cc1noc(NS(=O)(=O)c2ccc(NC(=O)CSc3ncccn3)cc2)c1C	none
CC(C)(C)OC(=O)N[C@@H](Cc1ccccc1)c1nnc(S(=O)(=O)Cc2cccc(F)c2)o1	CatG inh 63
COc1ccc(C(=O)SC2=NCCS2)cc1OC	C1s block 24
